Bioassay records as filed in PubChem.
Luc counter – blocks Kinase-Glo luciferase, a counter-screen artifact. AID 1379. hit rate 0.28% among 200,000. Potency, µM (series often up to 38.3 µM), without a hit: at the highest dose activity change, negative = inhibition, hits mostly inhibitors. Kinase-Glo luciferase, ATP luminescence, 8 min; active means well fitted inhibition curve with a large enough effect; inconclusive means small, poorly fitted or top-dose-only effect; further: potency means the concentration at half of the fitted maximal effect; nearly all actives have a fitted effect of over 60% in size
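Compound is pinned into ATP-containing buffer (10 uM ATP, imidazole pH 7.2, 7 mM MgCl2). Kinase-Glo luciferase reagent is then added. Light output is recorded following an 8-min room-temperature incubation.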
PNC inhibitor – perinucleolar compartment assembly inhibition | hit rate 3.1% among 140,000 | activity change (PNC), negative = inhibition, % at 10 µM | PC3M PTB-GFP, PNC prevalence imaging, 16 h; hits give low values;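 active means readout at or below -70, meaning at least 70% loss of cells showing the perinucleolar compartment, a nuclear body marking cancer cells; inconclusive means readout between -30 and a set limit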;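 further: plate controls were DMSO wells for no effect and camptothecin positive control wells for full effect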
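Read-out is percentage of cells bearing a perinucleolar compartment, from automated 20x imaging of fixed, Hoechst-stained PC3M PTB-GFP cells. Cells were seeded 4 h, then exposed 16 h to compound (23 nl of library stock) in duplicate plates.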
HPGD inh – blocks human HPGD enzyme activity. hit rate 4.3% among 150,000. purified HPGD, NADH fluorescence kinetic, PGE2 substrate. P15428. Potency, µM, inactives show top-dose activity change, negative = inhibition, usual class: inhibitors; further: potency means the concentration at half of the fitted maximal effect
Target sequence (P15428 whole entry, looked up): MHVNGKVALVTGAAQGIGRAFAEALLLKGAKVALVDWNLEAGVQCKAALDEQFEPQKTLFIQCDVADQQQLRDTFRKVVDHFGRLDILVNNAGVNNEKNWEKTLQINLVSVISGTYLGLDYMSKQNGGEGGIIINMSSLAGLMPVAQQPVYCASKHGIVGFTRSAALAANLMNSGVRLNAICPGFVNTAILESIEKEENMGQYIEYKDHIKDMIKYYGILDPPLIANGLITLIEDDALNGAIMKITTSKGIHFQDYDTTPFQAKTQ
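NADH formation kinetics: reaction with 30 uM PGE2 and 1 mM NAD+ (final), 20 nM enzyme, Tris-HCl pH 8 with Tween 20, after 15 min compound preincubation at room temperature. Fluorescence change, last versus first of five reads.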
ALDH1A1 block – ALDH1A1 (human) enzyme inhibition. P00352. Purified ALDH1A1, NADH fluorescence, propionaldehyde substrate. Potency, µM (doses to about 75.3 µM), without a hit: at the top dose activity, negative = inhibition, most hits filed as inhibitors. hit rate 7.3% among 220,000. AID 1030;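 further: potency means the concentration at half of the fitted maximal effect; plate controls were no enzyme wells and a reference inhibitor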
Target sequence (P00352 whole entry, looked up): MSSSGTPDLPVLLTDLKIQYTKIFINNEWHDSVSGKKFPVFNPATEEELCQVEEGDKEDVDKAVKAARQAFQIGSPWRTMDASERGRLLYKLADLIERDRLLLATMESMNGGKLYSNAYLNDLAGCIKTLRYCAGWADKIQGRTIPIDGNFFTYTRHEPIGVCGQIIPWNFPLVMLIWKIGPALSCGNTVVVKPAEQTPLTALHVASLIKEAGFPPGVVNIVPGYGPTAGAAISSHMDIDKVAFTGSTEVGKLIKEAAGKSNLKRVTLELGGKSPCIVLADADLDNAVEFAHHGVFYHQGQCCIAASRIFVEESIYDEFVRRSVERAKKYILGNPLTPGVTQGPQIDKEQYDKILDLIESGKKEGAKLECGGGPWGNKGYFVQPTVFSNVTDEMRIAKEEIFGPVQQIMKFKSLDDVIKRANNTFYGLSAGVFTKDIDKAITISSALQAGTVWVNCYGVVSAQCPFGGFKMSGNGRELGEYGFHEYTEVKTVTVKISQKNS
Lamin A splicing – changes lamin A minigene splicing in HeLa cells. HeLa LMNA splicing GFP/RFP minigene ratio, 48 h. Potency, µM (titrated, usually from 46.1 µM), for the others: top-dose ratio change, negative = inhibition, usual class: inhibitors. hit rate 0.01% among 200,000. AID 1487; active means well fitted inhibition curve with a large enough effect in the signal ratio, with a control signal flat, not every such curve was filed as active; inconclusive means small, poorly fitted or top-dose-only effect, or effect the other way, or a change in a side signal; the % refers to the signal ratio; further: potency means the concentration at half of the fitted maximal effect
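S3 HeLa cells stably expressing lamin A-EGFP splicing minigene plus DsRed2, 600 cells/well, 48 h compound exposure at 37C. Laser-scanning cytometry; analysed as GFP (500-530 nm)/RFP (575-640 nm) total intensity ratio; 0.5% DMSO vehicle.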
Numbers without * were called inactive; u = inconclusive; x = no result shown; [ ] = remark or other dose. Compounds with a hit are over-represented: about 10% of the library has one in this group of screens. Unless noted, the call rests on the fitted dose curve; in most records, active means well fitted inhibition curve with a large enough effect (not every such curve was filed as active); inconclusive means small, poorly fitted or top-dose-only effect, or another doubt; inactive means no such curve, though single readings can be large or run the other way. Unless noted, on the % scale 0 is the no-effect control and ±100 the full control effect.

SMILES | Luc counter | PNC inhibitor | HPGD inh | ALDH1A1 block | Lamin A splicing
O=C(CCN1C(=O)S/C(=C\c2ccccc2)C1=O)Nc1ccc(S(=O)(=O)Nc2nccs2)cc1 | -1% | 21 | -20% | u | 5%
COc1ccc(OC)c(NC(=O)CSC2=C(C#N)C(c3ccco3)C3=C(CCCC3=O)N2)c1 (centres undefined) | -5% | -30 | -20% | u | u
Cc1ccc(-c2nnn(CC(=O)N(CC(=O)NCc3ccccc3)c3cccc(C)c3C)n2)o1 | 1% | u | 25µM* | 10µM* | -14%
Cc1cccc(NC(=O)c2sc3ncnc(N(C)C4CCCCC4)c3c2C)c1C | x | x | x | x | 2%[46 µM]
COc1ccc(CCN(C)CC(O)c2ccccc2)cc1OC (centres undefined) | -11% | x | x | 18µM* | 6%[46 µM]
CC(C)NS(=O)(=O)c1ccc(NC(=S)NC(=O)c2ccc(-c3ccccc3)cc2)cc1 | -1% | 5 | -16% | 11µM* | 16%
Fc1cccc(/C=C2\CCCC3=C2NC(=S)NC3c2cccc(F)c2)c1 (centres undefined) | x | x | x | 0.79µM* | x
CCOC(=O)N1CCN(C(=O)c2ccc3nc(N4CCCCC4)sc3c2)CC1 | -2% | 54 | -23% | -3% | 2%
O=C(c1cccc(F)c1)N1CCC2(CC1)CN(c1ccccn1)C2 | -4% | x | u | u | x
CCN(CC)c1ccc(CNC23CN4CN(CN(C4)C2)C3)cc1 | 1% | 29 | -12% | 5µM* | u
CC(=O)/C=C\C1[C@]2(C)CCCC(C)(C)C2CC[C@@]1(C)O (some centres undefined) | -3% | x | -13% | 3% | -10%
Cc1c(Cl)cnc(NC(=O)COC(=O)c2nn(C)c(=O)c3ccccc23)c1Cl | -5% | -7 | -29% | -1% | -18%
O=C(O)NCc1ccccc1 (tested in a mixture with another compound) | -3%[7.66 µM] | x | -5% | -3%[13.5 µM] | x
Cc1cccc(N2CCN(C(=O)c3ccc(NC(=O)C4CCCO4)cc3)CC2C)c1 (centres undefined) | 5% | 14 | -11% | 1% | -2%
COCCNC(=O)COC(=O)c1nsc(Cl)c1Cl | 1% | -109* | -10% | u | -9%[0.0737 µM]
CC(C)(C=O)C1=CC(=O)c2ccccc2C1=O | 1% | -22 | 7.1µM* | 1.6µM* | u
c1ccc(-c2nnc3sc(-c4ccncc4)nn23)cc1 | 0% | 18 | -14% | u | 2%
COCCNC(=O)CSc1nc(-c2ccc(C)cc2)nc2c1c(=O)n(C)c(=O)n2C | x | x | x | x | 1%[46 µM]
COc1ccc(NC(C)c2cc(Cl)ccc2O)cc1 (centres undefined) | 0% | 18 | u | 22µM* | 15%
CC1(C)Cc2ccccc2-c2n[nH]c(=S)n21 | 0% | 37 | -22% | 13µM* | u
COc1cc(SC)ccc1C(=O)N1CCN(Cc2ccccc2)CC1 | 1% | x | x | 1% | 8%[46 µM]
CC(N)CCCC(C)(C)O (centres undefined) | -4% | x | -4% | 0% | x
N#Cc1ccccc1-c1nc(NCCN2CCOCC2)c2ccccc2n1 | x | x | x | 11% | -13%
O=C(NCc1ccco1)c1ccc2c(=O)n(-c3ccccc3)c(=S)[nH]c2c1 | -2% | 46 | -3% | 0.22µM* | -1%
CCOC(=O)OCC1OC(c2ccccc2)C=CC1Oc1ccc(F)cc1C (centres undefined) | x | x | x | 6%[13.5 µM] | x
SMILES | Luc counter | PNC inhibitor | HPGD inh | ALDH1A1 block | Lamin A splicing
COc1ccc(C(=O)N/N=C/c2sc(N3CCOCC3)nc2-c2ccccc2)cc1OC | -2% | x | x | -12% | -16%[46 µM]
C[C@H]1CC(C)(C)C[C@@](OCCN2CCCCC2)(c2ccccc2)C1 | -3%[7.66 µM] | x | -4% | 7%[13.5 µM] | x
CC(C)N1CCN(c2ccc(OC[C@@H]3CO[C@@](Cn4cncn4)(c4ccc(Cl)cc4Cl)O3)cc2)CC1 | 2%[17.1 µM] | x | -4% | 6%[20.9 µM] | u
O=S(=O)(N/N=C/c1c(F)cccc1Cl)c1ccccc1 | 3% | -28 | -8% | 6.3µM* | -2%
CCN1/C(=C\c2ccc3cc(C)ccc3[n+]2CC)Sc2cc(C)c(C)cc21 | -11% | x | x | u | -15%[46 µM]
C/C(=N\Nc1cccc2cccnc12)c1ccc(N)cc1 | 0% | x | x | 8.9µM* | -26%[46 µM]
CC(C)NC(=O)CSCc1c(Cl)cccc1Cl | -3% | 29 | 14µM* | u | 22%
O=C(CN1C(=O)c2ccccc2C1=O)Nc1ccccc1N1CCOCC1 | x | x | x | -2% | 2%[46 µM]
Cc1ccccc1C(=O)N1CCN(c2ccc([N+](=O)[O-])c(N3CCOCC3)c2)CC1 | -1% | -7 | -3% | u | 3%
Cn1c(C(=O)NCC2CCCO2)cc2oc3ccccc3c21 (centres undefined) | -5% | -6 | 1.4µM* | -7% | u
CC(=O)N1N=C(c2ccco2)CC1c1ccc(Br)cc1 (centres undefined) | 2% | -29 | -22% | -2% | -12%
CC(=O)c1cccc(NC(=S)NC(=O)c2ccc(Cl)cc2)c1 | 1% | -17 | -21% | 25µM* | u
COc1cc(C(=O)N/N=C(\C)Cc2ccccc2)cc(OC)c1OC | 6% | 32 | -1% | 20µM* | u
CCOCCCNC(=O)c1ccc2c(c1)OCO2 | 0% | -5 | 14µM* | 14% | -3%
N#Cc1cccc(NC(=O)CSc2ccccc2)c1 | 2% | -15 | -5% | -11% | 3%
Cn1c(=O)c(CCc2ccccc2)nc2cnc(Oc3ccccc3)nc21 | -3% | x | -16% | 8.9µM* | x
Cn1nc(C(=O)Nc2cccc(C(F)(F)F)c2)c2c1-c1ccccc1S(=O)(=O)C2 | x | x | x | x | 0%[46 µM]
CC(C1CCCC(=O)C1)[N+](=O)[O-] (centres undefined) | -2% | x | -2% | -11% | x
Cc1ccc(Cl)cc1N | x | x | -10% | -11% | x
N=C(N)SCC(=O)O | 2%[7.66 µM] | x | -12% | 7%[13.5 µM] | x
Cc1cccc(NC(=O)CCS(=O)(=O)c2cccc3nsnc23)c1C | 0% | 40 | u | 25µM* | 1%
Cc1ccc(NN2C(=O)C=C(c3ccccc3)C2=O)cc1 | -4% | x | x | 16µM* | u
CS(=O)(=O)N(Cc1ccc(C(=O)NCc2ccco2)cc1)c1ccccc1 | 1% | 77 | 28µM* | 8% | -10%
Cc1ccc(C(=O)n2nc(C)c(S(=O)(=O)N3CCOCC3)c2C)cc1 | x | x | x | x | -7%[46 µM]
O=[N+]([O-])c1cc(S(=O)(=O)NCCN2CCOCC2)ccc1Sc1nnnn1-c1ccccc1 | -1% | -15 | -8% | 14µM* | u
SMILES | Luc counter | PNC inhibitor | HPGD inh | ALDH1A1 block | Lamin A splicing
CN(C)c1nc(N/N=C/c2c[nH]c3ccccc23)nc(N2CCOCC2)n1 | 2% | x | x | 19µM* | x
O=C(O)CSCC(=O)c1ccccc1 | 4% | 6 | -24% | 14µM* | 6%
CC1(C)CC(=O)C(C=NCCN2CCNC2=O)=C(O)C1 | -4% | 12 | -12% | 20µM* | -1%
O=[N+]([O-])c1ccccc1OCCOCCOc1cccc2cccnc12 | -1% | -86* | -8% | u | u
Cc1c(CNC(=O)c2cnn3c2NC(c2ccc(Br)cc2)CC3C(F)(F)F)cnn1C (centres undefined) | 3% | -123* | -4% | 5% | -7%
Clc1ccc(/C=C/c2nc3ccccc3[nH]2)cc1 | 13µM* | -1 | u | u | u
CCOc1ccc(N2C(=O)/C(=C/c3cc(OC)c(OC)c(OC)c3)N(CC(=O)OC)C2=S)cc1 | -7% | 8 | -30% | u | -2%
CC(=O)c1ccc(N2CCN(C(=O)c3ccc(Cn4c(=S)[nH]c5ccc(N6CCOCC6)cc5c4=O)cc3)CC2)cc1 | -1% | x | x | -11% | x
